Screens deposited in PubChem BioAssay by Broad Institute.
PvdQ inh: P. aeruginosa PvdQ acylase inhibitors, primary screen, biochemical, fluorescence, plate reader and imaging, single point. PvdQ acylase [Pseudomonas aeruginosa LESB58]. purified PvdQ acylase. inhibition, % at 10 µM. 340,000 tested, 0.063% active. AID 488965, 2010; in the data active = inhibition above about 30%, passing the limit was not always enough; inconclusive = no clear call, values can overlap the other calls
Wnt act: Wnt/beta-catenin pathway activators, primary screen, cell-based, plate reader, single point | activation, % at 9.35 µM | 300,000 tested, 1.2% active | AID 743398, 2014 | Wnt/beta-catenin reporter cell assay, activator; in the data active = activation above about 30%, passing the limit was not always enough; inconclusive = no clear call, values can overlap the other calls
esBAF inh: Bmi1 luciferase reporter increase in mESCs, primary screen, esBAF inhibitor project, mouse ES cells, Bmi1 luciferase knock-in, single point | reporter increase, % at 12.5 µM | AID 602393, 2012 | 24 h; 100% = twice the neutral-well signal | 350,000 tested, 2% active; in the data active = activation above about 40%; inconclusive = no clear call, values can overlap the other calls;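 also: a rise in the Bmi1 reporter signal indicates esBAF inhibition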
Glyco luc inh: increase of ERlucT glycosylation luciferase signal, primary screen, N-linked glycosylation inhibitor project, D54 ERlucT cells, luminescence, set 2; 360,000 tested, 0.23% active; D54 ERlucT glycosylation luciferase reporter, 24 h; percent of 100 nM tunicamycin response; reporter increase, % at 12.5 µM; AID 588692, 2011;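 active = mean luciferase reporter signal, scaled so untreated is 0 and the glycosylation-blocking control 100, at or above a set limit in every replicate; inconclusive = mean reaches the limit but not every replicate does; inactive = mean below the limit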;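 also: luciferase carries N-glycosylation sites so blocking glycosylation raises the light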
Vif inh: HIV Vif self-association inhibitors, primary screen, imaging, HEK293T, single point; HEK293T cells, Vif self-association by quenched fluorescence, 24 h; inhibition, % at 7.49 µM; 340,000 tested, 0.35% active; in the data active = inhibition above about 50%, passing the limit was not always enough; inconclusive = no clear call, values can overlap the other calls; inactive = below about 31%
MITF TRPM1 HTS: activators of MITF-driven TRPM1 promoter reporter, primary screen, cell-based, SK-MEL-5, luciferase, single point; 300,000 tested, 0.75% active; SK-MEL-5 TRPM1-promoter luciferase, 24 h; % of positive control, neutral wells = 0; AID 588334, 2011; activation, % at 12.5 µM;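 active = mean activation of at least 80% with every replicate also reaching 80%; inconclusive = mean reaches 80% but some replicate falls short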
Of the large screens only hits and unclear results are named; the others gave an inactive call. Shown are actives, neighbours in structure and some others; about 2.9% of the full set was active somewhere.

CC(=NNc1nc2ccccc2s1)c1ncccn1	Wnt act 75.4 (no result: esBAF inh)
N#CC1=C(SCC(=O)Nc2ccccc2)NC(=O)CC1c1ccco1 (stereo not drawn)	esBAF inh 79 (no result: Wnt act)
Oc1ccc(-c2csc(Nc3ncccn3)n2)c(O)c1	Wnt act 94, esBAF inh 82, MITF TRPM1 HTS 104
Cn1cc(Cl)c(/C(N)=N/OC(=O)c2ccccc2C(F)(F)F)n1	esBAF inh 51
Cc1cccc(C(=O)Nc2ccc3ccccc3c2)c1	esBAF inh 47.2
COc1ccccc1S(=O)(=O)N1CC[C@@H]2[C@H]1c1cc(-c3cccc(C#N)c3)ccc1N[C@@H]2CO	none (no result: PvdQ inh, Wnt act, Glyco luc inh, Vif inh, MITF TRPM1 HTS)
C[C@@H]1CN([C@@H](C)CO)C(=O)c2cc(NC(=O)Nc3ccc(C(F)(F)F)cc3)ccc2O[C@@H]1CN(C)S(=O)(=O)c1cccs1	none (no result: PvdQ inh, Wnt act, Glyco luc inh, Vif inh, MITF TRPM1 HTS)
CS(=O)(=O)N1[C@@H]2Cn3c(ccc(C4=CCCCC4)c3=O)[C@H]1[C@@H](C(=O)N1CCCCC1)[C@@H]2CO	none (no result: PvdQ inh, Wnt act, Glyco luc inh, Vif inh, MITF TRPM1 HTS)
CO[C@H](CN(C)Cc1cc(F)ccc1F)[C@@H](C)CN(C(=O)Nc1ccc(F)cc1)[C@@H](C)CO	none (no result: PvdQ inh, Wnt act, Glyco luc inh, Vif inh, MITF TRPM1 HTS)
Cc1cc(C(=O)Nc2cccc3c2O[C@@H](CN(C)C(=O)Nc2ccccc2)[C@@H](C)CN([C@H](C)CO)C3=O)n(C)n1	none (no result: PvdQ inh, Wnt act, Glyco luc inh, Vif inh, MITF TRPM1 HTS)
CC(C)Sc1ccc(C(=O)Nc2ccc(F)cc2F)cn1	Wnt act 49.4, MITF TRPM1 HTS inconclusive (no result: esBAF inh)
Cc1ccc(S(=O)(=O)N2CCC[C@H]2C(=O)OCc2cc(=O)oc3cc(C)ccc23)cc1	none (no result: esBAF inh)
CC(=O)c1c(C)[nH]c(C(=O)OCc2ccc([N+](=O)[O-])cc2)c1C	esBAF inh 41
O=C(c1ccc(-c2ccc([N+](=O)[O-])cc2Cl)o1)N1CCOCC1	none (no result: esBAF inh)
CC(C)(C)n1cnc2cc(NCc3ccc(Br)cc3)ccc21	Wnt act inconclusive
CC(=O)N(C)c1ccc(N=Nc2c(C)[nH]n(C(N)=S)c2=O)cc1	Wnt act 51 (no result: esBAF inh)
N#CCc1nc(CSc2nc3ccccc3s2)cs1	esBAF inh 62 (no result: Wnt act)
C[C@H](O)C#Cc1cnc2c(c1)C(=O)N([C@@H](C)CO)C[C@H](C)[C@@H](CN(C)C(=O)c1ccc(F)cc1)O2	none (no result: PvdQ inh, Wnt act, Glyco luc inh, Vif inh, MITF TRPM1 HTS)
Nc1nc(-c2ccc3ccccc3c2)cs1	Vif inh inconclusive, MITF TRPM1 HTS inconclusive (no result: esBAF inh)
O=[N+]([O-])c1ccc(S(=O)(=O)Nc2cccc(-c3ccc(N4CCOCC4)nn3)c2)cc1	none
CCCNC(=O)N(C)C[C@H]1Oc2cc(-c3ccc(C)cc3)ccc2S(=O)(=O)N([C@H](C)CO)C[C@H]1C	none (no result: PvdQ inh, Wnt act, Glyco luc inh, Vif inh, MITF TRPM1 HTS)
COc1ccc(NC(=O)N[C@@H]2CC[C@@H](CCNS(=O)(=O)c3cccc(Cl)c3)O[C@@H]2CO)cc1	none (no result: PvdQ inh, Wnt act, Glyco luc inh, Vif inh, MITF TRPM1 HTS)
Cc1ccc(OCC(=O)Nc2ccc(C)c(F)c2)c([N+](=O)[O-])n1	esBAF inh 56, MITF TRPM1 HTS 114
CCNC(=O)C[C@@H]1CC[C@@H]2[C@H](COC[C@@H](O)CN2C(=O)Nc2ccc(C(F)(F)F)cc2)O1	none (no result: PvdQ inh, Wnt act, Glyco luc inh, Vif inh, MITF TRPM1 HTS)
Cc1ccc(-c2csc(N)n2)cc1	esBAF inh 43
COc1ccccc1CN1CC(C(=O)NCc2c(F)ccc(C)c2F)CCC1=O (stereo not drawn)	esBAF inh 50.8
Cc1ccc(-c2cc(C(=O)NCc3ccccn3)c3ccccc3n2)cc1	Vif inh 59 (no result: Wnt act)
N#Cc1c(NC(=S)NC(=O)c2ccccc2)sc2c1CCC2	esBAF inh 48.7
O=C(CSCc1ccc(F)cc1)Nc1ccc(F)cc1	none (no result: Wnt act, esBAF inh)
O=C(Nc1ccc(N2CCN(C(=O)c3ccco3)CC2)cc1)c1cc(Br)ccc1Cl	none
O=C1c2ccccc2-c2nnc(-c3ccc(O)cc3)cc21	none (no result: esBAF inh)
O=[N+]([O-])c1cc(-c2ccc(/C=N\n3cnnc3)o2)cc([N+](=O)[O-])c1	Vif inh 121
COc1ccccc1C(=O)O/N=C(\N)c1ccc(Cl)cc1	esBAF inh 52
C[C@H](CO)N1C[C@H](C)[C@H](CN(C)Cc2ccc(C(=O)O)cc2)Oc2ccc(NC(=O)Nc3ccc4c(c3)OCO4)cc2C1=O	none (no result: PvdQ inh, Wnt act, Glyco luc inh, Vif inh, MITF TRPM1 HTS)
O=C(Nc1ccc2oc(-c3ccccc3F)nc2c1)c1ncn[nH]1	Wnt act 52.4 (no result: Vif inh)
O=C(CSc1nnc2ccccn12)c1ccc(Cl)cc1	Wnt act 36
